“And” between values parts separate entries of the source, which are not always exact repeats. Identical values can stand only once. A structure can be active in one record and inactive in another. The source made the active and inactive calls. The calls were made as follows: active = hit-call score of the fitted dose curve at least 0.9, where 1 is the maximum; inactive = score below 0.9.
Tests used:
[1] = biological target: Transcriptional activator Myb (Homo sapiens) (UniProt P10242); assay: ATG_Myb_CIS: Attagene CIS-FACTORIAL HepG2 Assay for human Myeloblastosis (Myb) Proto-Oncogene Transcription Factor (AID 2282986); settings: HepG2 Attagene CIS-FACTORIAL Myb reporter transcription; actives raise or lower the signal
Transcriptional activator Myb (Homo sapiens), sequence (P10242 whole entry, looked up): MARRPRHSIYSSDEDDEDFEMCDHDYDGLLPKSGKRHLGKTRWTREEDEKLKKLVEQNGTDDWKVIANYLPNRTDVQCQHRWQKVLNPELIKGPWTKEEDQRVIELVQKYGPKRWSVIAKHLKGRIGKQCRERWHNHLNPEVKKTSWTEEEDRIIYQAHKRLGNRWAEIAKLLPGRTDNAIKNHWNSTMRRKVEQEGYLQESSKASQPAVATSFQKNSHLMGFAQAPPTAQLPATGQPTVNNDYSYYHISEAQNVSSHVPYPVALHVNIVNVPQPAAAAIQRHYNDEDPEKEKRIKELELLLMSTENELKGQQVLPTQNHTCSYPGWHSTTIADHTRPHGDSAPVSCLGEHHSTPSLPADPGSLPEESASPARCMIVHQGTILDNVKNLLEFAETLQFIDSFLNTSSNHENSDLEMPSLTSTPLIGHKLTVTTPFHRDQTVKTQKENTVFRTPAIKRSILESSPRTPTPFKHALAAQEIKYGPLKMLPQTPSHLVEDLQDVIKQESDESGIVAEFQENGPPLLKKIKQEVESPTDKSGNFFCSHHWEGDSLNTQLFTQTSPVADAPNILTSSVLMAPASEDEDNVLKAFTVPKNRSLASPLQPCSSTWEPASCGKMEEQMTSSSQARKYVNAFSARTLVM
Procedure, shortened: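 Transiently transfected HepG2 cells, treated 24 h. Reporter mRNA quantified by RT-PCR/capillary electrophoresis; bidirectional fit relative to DMSO.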

[2] = biological target: Nuclear respiratory factor 1 (Homo sapiens) (UniProt Q16656); assay: ATG_NRF1_CIS: Attagene CIS-FACTORIAL HepG2 Assay for human Nuclear Respiratory Factor 1 (NRF1) Orphan Gene (AID 2282987); settings: HepG2 NRF1 cis-element reporter, Attagene multiplex; actives raise or lower the signal
Nuclear respiratory factor 1 (Homo sapiens), sequence (Q16656 whole entry, looked up, the tested form may be a part): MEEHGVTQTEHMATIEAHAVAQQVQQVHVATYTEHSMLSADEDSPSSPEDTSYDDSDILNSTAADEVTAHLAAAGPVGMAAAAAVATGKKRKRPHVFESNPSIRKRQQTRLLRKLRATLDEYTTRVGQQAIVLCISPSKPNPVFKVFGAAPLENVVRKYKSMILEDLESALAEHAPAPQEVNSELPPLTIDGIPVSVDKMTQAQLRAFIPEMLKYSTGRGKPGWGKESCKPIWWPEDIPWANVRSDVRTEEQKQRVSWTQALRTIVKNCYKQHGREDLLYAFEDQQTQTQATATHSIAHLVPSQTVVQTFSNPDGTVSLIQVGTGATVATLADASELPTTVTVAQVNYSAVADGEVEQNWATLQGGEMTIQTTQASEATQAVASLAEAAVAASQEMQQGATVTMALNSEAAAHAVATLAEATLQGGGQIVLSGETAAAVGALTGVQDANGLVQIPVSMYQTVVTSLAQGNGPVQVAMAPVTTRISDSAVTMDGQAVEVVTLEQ
Procedure, shortened: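 Cells (HepG2, transient MRTU transfection) are exposed to compound for 24 h, then RNA isolated and reporter mRNA amplified and fluorescently labelled. Fragments are separated by capillary electrophoresis; signal change is fitted bidirectionally relative to DMSO.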

[3] = ATG_NFI_CIS: Attagene CIS-FACTORIAL HepG2 Assay for human Nuclear Factor I (NFI) (AID 2282989); settings: HepG2 cis-regulatory reporter, NFI response element transcription; actives raise or lower the signal
Procedure, shortened: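 Read-out: reporter mRNA via RT-PCR plus capillary electrophoresis with fluorescence detection. Transiently transfected HepG2 (endogenous TF activity on cis promoters), 24 h compound exposure; gain or loss of signal fitted against DMSO.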

[4] = biological target: Myc proto-oncogene protein (Homo sapiens) (UniProt P01106); assay: ATG_Myc_CIS: Attagene CIS-FACTORIAL HepG2 Assay for human Myelocytomatosis (Myc) Proto-Oncogene Transcription Factor (AID 2282990); settings: HepG2, Attagene cis-reporter transcription factor activity; actives raise or lower the signal
Myc proto-oncogene protein (Homo sapiens), sequence (P01106 whole entry, looked up): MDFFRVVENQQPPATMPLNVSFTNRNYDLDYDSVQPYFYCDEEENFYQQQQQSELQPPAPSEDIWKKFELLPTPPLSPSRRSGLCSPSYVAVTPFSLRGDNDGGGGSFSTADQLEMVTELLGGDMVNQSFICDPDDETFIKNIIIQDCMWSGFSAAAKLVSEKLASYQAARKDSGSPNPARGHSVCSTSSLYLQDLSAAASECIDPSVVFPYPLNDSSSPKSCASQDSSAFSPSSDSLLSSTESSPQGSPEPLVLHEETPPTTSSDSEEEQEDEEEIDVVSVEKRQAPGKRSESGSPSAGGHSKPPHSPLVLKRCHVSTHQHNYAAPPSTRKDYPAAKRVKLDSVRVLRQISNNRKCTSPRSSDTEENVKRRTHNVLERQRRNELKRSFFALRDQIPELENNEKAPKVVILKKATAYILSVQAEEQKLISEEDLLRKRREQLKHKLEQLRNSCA
Procedure, shortened: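 Transiently transfected HepG2 cells bearing cis-promoter reporter units for endogenous transcription factors; 24 h exposure. Reporter mRNA measured by RT-PCR, 6-FAM primer extension, HpaI cut and capillary electrophoresis; bidirectional fit relative to DMSO.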

[5] = ATG_NRF2_ARE_CIS: Attagene CIS-FACTORIAL HepG2 Assay for human Nuclear Factor Erythroid 2 Related Factor 2 (NFR2) response to Antioxidant Response Elements (ARE) (AID 2282992); settings: HepG2 Attagene ARE/NRF2 reporter, transcription factor activity; actives raise or lower the signal;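 as to AC50: reporter mRNA level measured by RT-PCR and capillary electrophoresis fluorescence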
Procedure, shortened: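 Fluorescence intensity of reporter-specific cDNA fragments, separated by capillary electrophoresis, reflects mRNA induction in transfected HepG2 cells at 24 h. Activity is fitted bidirectionally, DMSO serving as baseline.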

[6] = ATG_Oct_MLP_CIS: Attagene CIS-FACTORIAL HepG2 Assay for human Octamer-Binding Transcription Factor (Oct) (AID 2282993); settings: HepG2 Attagene cis-factorial Oct reporter, mRNA; actives raise or lower the signal
Procedure, shortened: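 Read-out: reporter mRNA via RT-PCR plus capillary electrophoresis of 6-FAM-labelled fragments. Transiently transfected HepG2, 24 h exposure, endogenous TF activity on cis elements. Gain or loss of signal fitted relative to DMSO.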

[7] = biological target: Cellular tumor antigen p53 (Homo sapiens) (UniProt P04637); assay: ATG_p53_CIS: Attagene CIS-FACTORIAL HepG2 Assay for human p53 Transcription Factor (AID 2282994); settings: HepG2 p53 cis-element reporter, Attagene mRNA; actives raise or lower the signal
Cellular tumor antigen p53 (Homo sapiens), sequence (P04637 whole entry, looked up): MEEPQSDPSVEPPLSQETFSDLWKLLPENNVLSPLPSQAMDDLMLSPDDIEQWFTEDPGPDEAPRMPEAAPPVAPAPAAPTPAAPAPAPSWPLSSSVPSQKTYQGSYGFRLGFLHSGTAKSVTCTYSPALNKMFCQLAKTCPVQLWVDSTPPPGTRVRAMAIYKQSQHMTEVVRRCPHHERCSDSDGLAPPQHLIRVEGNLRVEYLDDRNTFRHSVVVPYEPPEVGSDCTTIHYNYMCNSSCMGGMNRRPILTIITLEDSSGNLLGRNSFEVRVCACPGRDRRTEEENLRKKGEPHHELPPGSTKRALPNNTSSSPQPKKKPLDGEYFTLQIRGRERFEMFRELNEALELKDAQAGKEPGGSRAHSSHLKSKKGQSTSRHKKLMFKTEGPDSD
Procedure, shortened: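 Transiently transfected HepG2 (multiple cis reporter transcription units); exposure 24 h; reporter RNA via RT-PCR, 6-FAM extension, 2 h HpaI digest at 37 C, CE detection; DMSO baseline.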

[8] = BSK_3C_TissueFactor: BioMAP Diversity Plus: 3C Assay for Tissue Factor Biomarker Activity (AID 2282997); settings: BioMAP 3C HUVEC, tissue factor biomarker readout; actives raise or lower the signal
Procedure, shortened: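 Cells used were primary human umbilical vein endothelial cells. They were dosed with chemical, and after 24 h Tissue Factor was quantified by ELISA. Curves were fitted bidirectionally with DMSO as baseline.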

[9] = BSK_3C_uPAR: BioMAP Diversity Plus: 3C Assay for Urokinase-type plasminogen activator receptor (uPAR) Biomarker Activity (AID 2282998); settings: BioMAP 3C HUVEC, uPAR biomarker ELISA; actives raise or lower the signal
Procedure, shortened: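 HUVEC primary cells; 24 h post-dose; uPAR by ELISA; gain or loss of signal fitted bidirectionally vs DMSO baseline.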

[10] = ATG_NF_kB_CIS: Attagene CIS-FACTORIAL HepG2 Assay for human Nuclear Factor Kappa B (NF-kB) (AID 2282991); settings: HepG2 Attagene cis-factorial NF-kB reporter mRNA; actives raise or lower the signal
Procedure, shortened: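 Measures mRNA induction of an NF-kB-responsive cis-element reporter in HepG2 cells transfected with multiple reporter units, sampled 24 h post-dosing; quantified by fluorescence after RT-PCR and capillary electrophoresis, fitted for activation or inhibition against DMSO.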

O=C(O)C(F)(F)C(F)(F)C(F)(F)C(F)(F)C(F)(F)C(F)(F)C(F)(F)C(F)(F)F
outcome [1]: inactive
outcome [2]: inactive
outcome [3]: inactive
outcome [4]: inactive
AC50 [5]: 50.9 µM (active) and 35.5 µM (active) and 13 µM (active)
AC50 [6]: 50 µM (active)
outcome [6]: inactive
AC50 [7]: 217 µM (active)
outcome [7]: inactive
AC50 [8]: 30 µM (active) and 46 µM (active)
outcome [8]: inactive
AC50 [9]: 25 µM (active) and 51.6 µM (active)
outcome [9]: inactive

O=S(=O)(O)C(F)(F)C(F)(F)C(F)(F)C(F)(F)F
outcome [1]: inactive
outcome [2]: inactive
outcome [3]: inactive
outcome [4]: inactive
outcome [10]: inactive
outcome [5]: inactive
outcome [6]: inactive
outcome [8]: inactive
outcome [9]: inactive

CN(C)c1nc(=O)n(C2CCCCC2)c(=O)n1C
outcome [1]: inactive
outcome [2]: inactive
outcome [3]: inactive
outcome [4]: inactive
outcome [5]: inactive
outcome [6]: inactive
outcome [8]: inactive
outcome [9]: inactive

CCSC(=O)N(CC)C1CCCCC1
outcome [1]: inactive
outcome [2]: inactive
outcome [3]: inactive
outcome [4]: inactive
outcome [10]: inactive
outcome [5]: inactive
outcome [6]: inactive
outcome [8]: inactive
outcome [9]: inactive

OCC(O)CO
outcome [1]: inactive
outcome [2]: inactive
outcome [3]: inactive
outcome [4]: inactive
outcome [10]: inactive
outcome [5]: inactive
outcome [6]: inactive
outcome [7]: inactive

Cc1cc2c3c(c1)C(c1ccccc1)=N[C@@H](NC(=O)c1ccncc1)C(=O)N3CC2
outcome [1]: inactive
outcome [2]: inactive
outcome [3]: inactive
outcome [4]: inactive
AC50 [5]: 96.6 µM (active)
AC50 [6]: 74 µM (active)
outcome [8]: inactive
outcome [9]: inactive

CC(C)(c1ccccc1)c1ccc(O)cc1
AC50 [1]: 51.8 µM (active)
outcome [1]: inactive
outcome [2]: inactive
AC50 [4]: 33.4 µM (active)
outcome [4]: inactive
AC50 [10]: 53.1 µM (active) and 50.4 µM (active)
outcome [10]: inactive
AC50 [5]: 33.4 µM (active) and 45.2 µM (active) and 22.5 µM (active)
AC50 [6]: 54.7 µM (active) and 33.4 µM (active)
outcome [6]: inactive
AC50 [8]: 30.5 µM (active)
AC50 [9]: 31.1 µM (active)

CCOC(=O)C(O)(c1ccc(Cl)cc1)c1ccc(Cl)cc1
outcome [1]: inactive
outcome [2]: inactive
outcome [3]: inactive
outcome [4]: inactive
outcome [10]: inactive
outcome [5]: inactive
outcome [6]: inactive
outcome [7]: inactive
AC50 [8]: 33.5 µM (active)
AC50 [9]: 31.7 µM (active)

Oc1c(Cl)c(Cl)c(Cl)c(Cl)c1Cl
outcome [1]: inactive
AC50 [2]: 12.5 µM (active) and 25.7 µM (active)
outcome [2]: inactive
AC50 [4]: 50 µM (active) and 91.9 µM (active)
outcome [4]: inactive
AC50 [10]: 9.11 µM (active)
outcome [10]: inactive
AC50 [5]: 13.7 µM (active) and 12.5 µM (active) and 2.62 µM (active)
AC50 [6]: 31.1 µM (active) and 11.4 µM (active) and 73.1 µM (active)
AC50 [8]: 26.9 µM (active)
outcome [8]: inactive
AC50 [9]: 13.5 µM (active) and 10.7 µM (active)

Cc1ccccc1[N+](=O)[O-]
outcome [1]: inactive
outcome [2]: inactive
outcome [3]: inactive
outcome [4]: inactive
outcome [10]: inactive
outcome [5]: inactive
outcome [6]: inactive
outcome [7]: inactive
outcome [8]: inactive
outcome [9]: inactive

C[C@]12CCC(=O)C=C1CC[C@@H]1[C@@H]2CC[C@@]2(C)[C@H]1CC[C@]2(C)O
outcome [1]: inactive
AC50 [2]: 21.6 µM (active)
outcome [2]: inactive
outcome [3]: inactive
outcome [4]: inactive
AC50 [5]: 60.3 µM (active) and 53.6 µM (active) and 91.5 µM (active)
outcome [6]: inactive
AC50 [7]: 58.8 µM (active)
outcome [7]: inactive
outcome [8]: inactive
outcome [9]: inactive

Cc1ccc(O)c(C)c1
outcome [1]: inactive
outcome [2]: inactive
outcome [3]: inactive
outcome [4]: inactive
outcome [10]: inactive
AC50 [5]: 7.51 µM (active)
outcome [6]: inactive
outcome [7]: inactive
outcome [8]: inactive
outcome [9]: inactive

O=C(N[C@H]1CN2CCC1CC2)c1cc2ccoc2cn1
outcome [1]: inactive
outcome [2]: inactive
outcome [3]: inactive
outcome [4]: inactive
outcome [10]: inactive
outcome [5]: inactive
outcome [6]: inactive
outcome [8]: inactive
outcome [9]: inactive

CC#Cc1cc(C)nc(Nc2ccccc2)n1
outcome [1]: inactive
outcome [2]: inactive
outcome [3]: inactive
outcome [4]: inactive
outcome [10]: inactive
AC50 [5]: 56.5 µM (active)
outcome [6]: inactive
outcome [8]: inactive
outcome [9]: inactive

C=CC(N)=O
outcome [1]: inactive
outcome [2]: inactive
outcome [3]: inactive
outcome [4]: inactive
outcome [10]: inactive
AC50 [5]: 66.5 µM (active)
AC50 [6]: 172 µM (active)
outcome [7]: inactive
outcome [8]: inactive
outcome [9]: inactive

Source: PubChem BioAssay (EPA / NIEHS)
